HT1080 IDH1KD tx – qHTS for induction of synthetic lethality in tumor cells producing 2HG: qHTS for the HT-1080-IDH1KD cell line. HT-1080 IDH1 knockdown viability, ATP luminescence, 48 h. 360,000 compounds, 2% hits. Potency, µM (doses to about 46.1 µM), actives largely listed as cytotoxic
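After a 2 h attachment period, IDH1KD HT-1080 cells took pin-transferred compound for 48 h at 37 °C; ATP-based luminescence after 10 min room-temperature reagent incubation reported viability.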
HT1080NT lethal – qHTS for induction of synthetic lethality in tumor cells producing 2HG: qHTS for the HT-1080-NT fibrosarcoma cell line | HT-1080-NT fibrosarcoma viability, CellTiter-Glo ATP luminescence, 48 h | Potency, µM (titrated, usually from 46.1 µM), usual class: cytotoxic | 360,000 compounds, 1.6% hits | AID 686970, 2013;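 also: NT is the 2HG producing partner of a matched IDH1 knockdown line; nearly all actives have a fitted effect of over 55% in size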
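750 cells/well, RPMI + 5% FBS; 2 h settle, compound pin-transfer, 48 h at 37 degrees C. CellTiter-Glo 10 min RT, luminescence. Normalized to DMSO and media-only wells.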
KB-V1 MDR tox – qHTS assay for MDR1-selective chemotherapeutics: Primary screen using the drug-selected MDR subline cells KB-V1 | KB-V1 MDR cells viability, CellTiter-Glo, 72 h | Potency, µM (series often up to 46.1 µM), actives largely listed as cytotoxic | 400,000 compounds, 3.4% hits | AID 1347076, 2019; also: nearly all actives have a fitted effect of over 60% in size
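Following 72 h at 37 degrees C with compound, KB-V1 cell viability was read by CellTiter-Glo luminescence, medium being phenol-red-free DMEM plus 10% FBS; concentration-response parameters came from normalized, curve-fitted qHTS data.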
IL1B secr inh – qHTS for Inhibitors of Inflammasome Signaling: IL-1-beta AlphaLISA Primary Screen; THP-1 LPS/ATP IL-1B secretion, AlphaLISA, 16 h; hits give low values; activity change, % at 57.5 µM; 360,000 compounds, 4.7% hits; in the data active = activity change below about -50%; inconclusive = mostly about -30% to -49%
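THP-1 cells pretreated 1 hr with compounds (up to 57.5 uM final), then stimulated with LPS (250 ng/mL final) plus ATP (1.25 mM final); secreted IL-1B measured by AlphaLISA after 16 hr, decreased signal indicating inhibition.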
KB-3-1 cytotox – qHTS assay for MDR1-selective chemotherapeutics: Primary screen using the parental adenocarcinoma cell KB-3-1. KB-3-1 viability, CellTiter-Glo ATP luminescence, 72 h. 400,000 compounds, 1.4% hits. Potency, µM (top dose mostly 46.1 µM), usual class: cytotoxic. AID 1347075, 2019; also: nearly all actives have a fitted effect of over 60% in size
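Viability of parental KB-3-1 cells, measured by CellTiter-Glo luminescence, followed a 72 h incubation at 37 °C with pinned compounds in phenol-red-free DMEM containing 10% FBS.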
A number is an active result. A selection: hits, their analogues and other compounds. The true share with any hit is near 8.8%. Unless noted, calls follow the shape of the dose curve; as a rule, active = well fitted curve in the direction sought with a large enough effect; inconclusive = small, poorly fitted or top-dose-only effect, or another doubt; inactive = no such curve, though single readings can be large; an effect the other way counts as inactive or inconclusive.

Screening COc1ccc(CC(N)c2csc(Nc3nc(C)cnc3C)n2)cc1 (stereo not given) returned HT1080 IDH1KD tx inconclusive, HT1080NT lethal inconclusive, KB-V1 MDR tox inconclusive, IL1B secr inh inactive and KB-3-1 cytotox inactive.
COc1ccc(CC(=O)O/N=C(\N)c2ccccc2)cc1OC was read as HT1080 IDH1KD tx inactive, HT1080NT lethal inactive, KB-V1 MDR tox inactive, IL1B secr inh inactive and KB-3-1 cytotox inactive.
Screening CN(C)S(=O)(=O)N1CCN(c2ccc([N+](=O)[O-])c(NC3CC3)c2)CC1 returned HT1080 IDH1KD tx inactive, HT1080NT lethal inactive, KB-V1 MDR tox inactive, IL1B secr inh inactive and KB-3-1 cytotox inactive.
Screening Nc1nc2ncccn2c1-c1ccc(C(F)(F)F)cc1 returned HT1080 IDH1KD tx inactive, HT1080NT lethal inactive, KB-V1 MDR tox inactive, IL1B secr inh inactive and KB-3-1 cytotox inactive.
For Cc1ccccc1NC(=O)c1nc(S(C)(=O)=O)ncc1Cl the results were HT1080 IDH1KD tx 15µM, HT1080NT lethal 15µM, KB-V1 MDR tox inactive, IL1B secr inh -98 and KB-3-1 cytotox inactive.
`O=C(OCc1ccccc1)N(CCCCN(CCCNCc1ccccc1)C(=O)OCc1ccccc1)CCCNCc1ccccc1` gave HT1080 IDH1KD tx inconclusive, HT1080NT lethal inconclusive, KB-V1 MDR tox inconclusive, IL1B secr inh inactive and KB-3-1 cytotox 16.4µM.
Screening O=C(NCc1ccc(F)cc1)C1CCN(S(=O)(=O)c2ccc(Br)s2)CC1 returned HT1080 IDH1KD tx inactive, HT1080NT lethal inactive, KB-V1 MDR tox inactive, IL1B secr inh inactive and KB-3-1 cytotox inactive.
`COCc1c(C(=O)OCC(=O)N2c3ccccc3NC(=O)C2(C)C)oc2ccccc12` gave HT1080 IDH1KD tx inactive, HT1080NT lethal inactive, KB-V1 MDR tox 16µM, IL1B secr inh inactive and KB-3-1 cytotox inactive.
For c1ccc(-c2ccccc2OCCCCn2ccnc2)cc1 the results were HT1080 IDH1KD tx inactive, HT1080NT lethal inactive, KB-V1 MDR tox inactive, IL1B secr inh -58 and KB-3-1 cytotox inactive.
Screening CN1CCN(C(=O)c2ccc3c(Cl)c4c(nc3c2)CCCC4)CC1 returned HT1080 IDH1KD tx inactive, HT1080NT lethal inactive, KB-V1 MDR tox inconclusive, IL1B secr inh inactive and KB-3-1 cytotox inactive.
For CS(=O)(=O)Oc1ccc(/C=N/NC(=O)c2ccncc2)cc1 the results were HT1080 IDH1KD tx inactive, HT1080NT lethal inactive, KB-V1 MDR tox inactive, IL1B secr inh inactive and KB-3-1 cytotox inactive.
COc1ccc(-c2nc3ccccc3c(=O)n2NC(=O)Cc2ccccc2)cc1 was read as HT1080 IDH1KD tx inactive, HT1080NT lethal inactive, KB-V1 MDR tox 15µM, IL1B secr inh inactive and KB-3-1 cytotox inactive.
Screening CC1(C)CC(=O)C=C(c2ccc(-c3ccc(OC(F)(F)F)cc3)cc2)C1=O returned HT1080 IDH1KD tx 21µM, HT1080NT lethal inconclusive, KB-V1 MDR tox inconclusive, IL1B secr inh inconclusive and KB-3-1 cytotox inconclusive.
NS(=O)(=O)c1ccc(CCNCc2cc(Br)ccc2OCc2ccccc2F)cc1 was read as HT1080 IDH1KD tx 23µM, HT1080NT lethal inconclusive, KB-V1 MDR tox inactive and KB-3-1 cytotox inactive.
`COc1cccc(CN(C)S(=O)(=O)c2ccccc2Br)c1` gave HT1080 IDH1KD tx inactive, HT1080NT lethal inactive, KB-V1 MDR tox inactive, IL1B secr inh inactive and KB-3-1 cytotox inactive.
For CCCn1cc(S(=O)(=O)c2ccc(CC)cc2)c(=O)c2ccccc21 the results were KB-V1 MDR tox inactive and KB-3-1 cytotox inactive.
`c1ccc(-c2nc(NCCCN3CCOCC3)c3ccccc3n2)cc1` gave HT1080 IDH1KD tx inactive, HT1080NT lethal inactive, KB-V1 MDR tox 6.5µM, IL1B secr inh inconclusive and KB-3-1 cytotox inactive.
Screening O=C(NNC(=S)NC(=O)C12CC3CC(CC(C3)C1)C2)c1ccncc1 returned HT1080 IDH1KD tx 7.9µM, HT1080NT lethal 13µM, KB-V1 MDR tox inconclusive, IL1B secr inh inactive and KB-3-1 cytotox inconclusive.
`CCC(C)(C)c1ccc(Oc2ccc(N)cc2)cc1` gave HT1080 IDH1KD tx inconclusive, HT1080NT lethal 16.4µM, KB-V1 MDR tox inactive, IL1B secr inh inactive and KB-3-1 cytotox inactive.
For COc1ccc(CC2(CO)CCN(Cc3cc4ccccc4o3)CC2)cc1 the results were HT1080 IDH1KD tx inactive, HT1080NT lethal inconclusive, KB-V1 MDR tox inconclusive, IL1B secr inh -80 and KB-3-1 cytotox inactive.
For O=C1NC[C@@H](c2ccccc2)OC(=O)[C@@H](Cc2ccc(F)cc2)CC/C=C/C[C@@H]1CC(=O)N(CCO)Cc1ccccc1 the results were HT1080NT lethal inactive, KB-V1 MDR tox inactive, IL1B secr inh inconclusive and KB-3-1 cytotox inconclusive.
Screening C/C(Cl)=C\Cn1c(O)c(N=NC(N)=S)c2cc(Br)ccc21 returned HT1080 IDH1KD tx inconclusive, HT1080NT lethal inconclusive, KB-V1 MDR tox inconclusive, IL1B secr inh inactive and KB-3-1 cytotox inconclusive.
Screening CC1=C(C(=O)OCc2ccc3c(c2)OCO3)C(c2ccc(F)cc2)NC(=O)N1 (stereo not given) returned HT1080 IDH1KD tx 5µM, HT1080NT lethal 4.5µM, KB-V1 MDR tox 8.2µM, IL1B secr inh inactive and KB-3-1 cytotox 15µM.
Screening CCn1c(SCCOc2ccc(Cl)cc2)nnc1-c1cccs1 returned HT1080 IDH1KD tx inactive, HT1080NT lethal inactive, KB-V1 MDR tox 9.2µM, IL1B secr inh inactive and KB-3-1 cytotox inactive.
For O=C1CC(Sc2ncccn2)C(=O)N1c1ccccc1C(F)(F)F (stereo not given) the results were HT1080 IDH1KD tx inactive, HT1080NT lethal inactive, KB-V1 MDR tox inactive, IL1B secr inh -80 and KB-3-1 cytotox inactive.
`Oc1c(N=NC(=S)Nc2ccccc2F)c2ccccc2n1Cc1cccc(Cl)c1` gave HT1080 IDH1KD tx inactive, HT1080NT lethal inconclusive, KB-V1 MDR tox inactive, IL1B secr inh inactive and KB-3-1 cytotox 6.5µM.
`COc1ccc(CCn2c(C)cc(C(=O)CCl)c2C)cc1OC` gave HT1080 IDH1KD tx inconclusive, HT1080NT lethal inconclusive, KB-V1 MDR tox inconclusive, IL1B secr inh -100 and KB-3-1 cytotox inconclusive.
`Cc1ccccc1OCCOC(=O)c1ccc(S(=O)(=O)N2CCCC2)cc1` gave HT1080 IDH1KD tx inactive, HT1080NT lethal inactive, KB-V1 MDR tox inconclusive, IL1B secr inh inactive and KB-3-1 cytotox inactive.
CCOCCCNC(=O)c1cc2c(=O)n3cccc(C)c3nc2n1C was read as HT1080 IDH1KD tx inconclusive, HT1080NT lethal inconclusive, KB-V1 MDR tox inactive, IL1B secr inh inactive and KB-3-1 cytotox inconclusive.
